# Test results as given in PubChem BioAssay (NCATS).
# Records with an inconclusive call do not appear. Entries that show only a call come without a potency. The source made the active and inactive calls. Unless noted, calls follow the shape of the dose curve; as a rule, active = well fitted curve in the direction sought with a large enough effect; inconclusive = small, poorly fitted or top-dose-only effect, or another doubt; inactive = no such curve, though single readings can be large; an effect the other way counts as inactive or inconclusive.
# How the values were obtained:
# [1] = biological target: Nucleoprotein (Lymphocytic choriomeningitis virus (strain Armstrong)) (UniProt P09992); assay: qHTS for Inhibitors of the Functional Ribonucleoprotein Complex (vRNP) of Lymphocytic Choriomeningitis Arenaviruses (LCMV): LCMV Primary Screen - GLuc reporter signal (AID 1347086; calls by dose curve; also: potency is read from the fitted curve at half-maximal effect; nearly all actives have a fitted effect of over 70% in size)
# [2] = Cytotoxicity counterscreen for inhibitors of SARS-CoV-2 cell entry (AID 1645845; calls by dose curve; also: nearly all actives have a fitted effect of over 50% in size)
# Summary of the method: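 Expi293F/hACE2 cells seeded overnight; cpd pin-transferred in DMSO, 1 h preincubation, + media, 48 h 37 C 5% CO2; ATPLite 1step luminescence; normalized to cells and no cells.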
# [3] = Primary qHTS to identify inhibitors of SARS-CoV-2 cell entry (AID 1645846; calls by dose curve; also: nearly all actives have a fitted effect of over 45% in size); settings: activity change, negative = inhibition: at 57.1 µM (top of the series) unless noted
# Summary of the method: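 HEK293 cells stably expressing human ACE2, pre-treated 1 h with compound, then infected with MLV particles pseudotyped with Wuhan-Hu-1 spike (C-terminal 19-aa truncation). Luciferase luminescence after 48 h at 37 °C, normalised to spike PP and bald PP.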
# [4] = test system: Zika virus NS2B-NS3 protease; assay: Primary screen GU AMC qHTS for Zika virus inhibitors (AID 1347154); also: nearly all actives have a fitted effect of over 70% in size
# Summary of the method: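 Unlinked Zika NS2B hydrophilic domain/NS3 protease domain noncovalent complex (25 nM final) in 10 mM Tris-HCl pH 8.0, 0.01% Tween 20, with AMC peptide substrate. Fluorescence (ex 340, em 450 nm) change over 15 min, room temperature; percent inhibition fitted to 4-parameter Hill equation.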
# [5] = biological target: Furin (Homo sapiens) (UniProt P09958); assay: Furin counterscreen qHTS for Zika virus inhibitors (AID 1347149);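 also: purified recombinant full-length human furin enzyme at 5 nM; fluorescence gain from furin cutting a BOC-RVRR-AMC peptide substrate over 15 min; top concentration of the series differs between compounds; nearly all actives have a fitted effect of over 70% in size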
# Summary of the method: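 Fluorogenic cleavage of BOC-RVRR-AMC (2 microM final, Km ~15 µM) was monitored (ex 340, em 450 nm) at 37C after 15 min RT preincubation of 5 nM furin with compounds in HEPES pH 7.0 buffer with CaCl2 and Triton X-100. Percent inhibition was fitted to a 4-parameter Hill curve.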
# [6] = Vero cells viability qHTS for Zika virus inhibitors (AID 1347167)
# Summary of the method: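 Counter-screen for cytotoxicity of hits from NS2B-NS3 protease qHTS. Overnight-attached cells (2.5 x 10^5 cells/mL, DMEM/4% FBS) were dosed in titration, incubated 24 to 48 hours, then assayed by CellTiter Glo.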
# [7] = Tertiary RLuc qRT-PCR qHTS assay for Zika virus inhibitors (AID 1347169); also: potency is read from the fitted curve at half-maximal effect; nearly all actives have a fitted effect of over 55% in size
# Summary of the method: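 Vero cells (1,000/well) infected with recombinant ZIKV-RLuc (Cambodian) at MOI 1-2 after compound addition, 48-72 hrs at 37 degrees C. Live-cell Renilla luciferase substrate added; luminescence read after 1-1.5 hrs.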
# Chain of Nucleoprotein (Lymphocytic choriomeningitis virus (strain Armstrong)) (P09992 whole entry, looked up): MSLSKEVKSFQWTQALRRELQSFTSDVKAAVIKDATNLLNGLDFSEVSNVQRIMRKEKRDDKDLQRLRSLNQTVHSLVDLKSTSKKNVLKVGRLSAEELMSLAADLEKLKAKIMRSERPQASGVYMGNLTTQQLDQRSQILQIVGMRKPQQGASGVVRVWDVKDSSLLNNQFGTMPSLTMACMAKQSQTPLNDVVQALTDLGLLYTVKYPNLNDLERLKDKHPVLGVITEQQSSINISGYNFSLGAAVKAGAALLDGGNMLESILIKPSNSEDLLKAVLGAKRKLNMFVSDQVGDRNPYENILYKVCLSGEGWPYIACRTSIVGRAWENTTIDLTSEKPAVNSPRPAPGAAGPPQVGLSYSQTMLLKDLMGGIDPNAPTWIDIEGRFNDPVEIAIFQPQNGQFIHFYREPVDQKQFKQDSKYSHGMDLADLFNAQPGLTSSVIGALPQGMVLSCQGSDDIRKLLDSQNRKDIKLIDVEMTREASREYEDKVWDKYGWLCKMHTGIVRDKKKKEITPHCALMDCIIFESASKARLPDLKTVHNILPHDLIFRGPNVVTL
# Chain of Furin (Homo sapiens) (P09958 whole entry, looked up): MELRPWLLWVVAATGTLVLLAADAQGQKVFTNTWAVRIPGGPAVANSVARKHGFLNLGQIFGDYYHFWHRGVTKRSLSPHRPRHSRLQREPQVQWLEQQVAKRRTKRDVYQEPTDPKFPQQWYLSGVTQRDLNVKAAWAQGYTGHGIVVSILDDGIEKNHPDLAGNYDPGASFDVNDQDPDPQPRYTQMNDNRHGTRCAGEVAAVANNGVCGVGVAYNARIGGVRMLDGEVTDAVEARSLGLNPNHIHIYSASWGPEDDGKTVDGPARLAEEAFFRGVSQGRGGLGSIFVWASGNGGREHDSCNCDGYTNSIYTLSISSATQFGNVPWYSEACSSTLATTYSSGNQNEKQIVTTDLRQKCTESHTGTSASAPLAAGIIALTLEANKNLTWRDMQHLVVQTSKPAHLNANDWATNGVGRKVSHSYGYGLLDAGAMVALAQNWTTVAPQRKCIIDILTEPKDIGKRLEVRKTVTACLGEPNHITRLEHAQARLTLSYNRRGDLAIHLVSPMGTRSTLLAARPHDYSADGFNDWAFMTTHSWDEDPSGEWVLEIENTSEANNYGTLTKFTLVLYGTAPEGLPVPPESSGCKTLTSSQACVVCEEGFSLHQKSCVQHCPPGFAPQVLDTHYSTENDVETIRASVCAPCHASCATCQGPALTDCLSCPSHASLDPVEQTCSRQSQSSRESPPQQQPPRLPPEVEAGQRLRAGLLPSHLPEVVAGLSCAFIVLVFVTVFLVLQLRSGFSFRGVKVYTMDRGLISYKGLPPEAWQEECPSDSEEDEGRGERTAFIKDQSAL
compound,measurement,setting,value
Cc1ccc2c(=O)c3cccc(CC(=O)O)c3oc2c1C,Potency,[1],38.5 µM (active)
same,Potency,[2],inactive
same,"activity change, negative = inhibition",[3],-28.2%
NC(=O)[C@H](Cc1ccccc1)NC(=O)[C@H](Cc1c[nH]c2ccccc12)NC(=O)[C@@H]1CCCN1C(=O)[C@@H](N)Cc1ccc(O)cc1,"activity change, negative = inhibition",[4],11.2% [at 6.83 µM] (inactive)
C[C@H]1O[C@@H](O[C@H]2[C@@H](O)C[C@@H](O[C@H]3[C@@H](O)C[C@H](O[C@H]4CC[C@@]5(C)[C@H](CC[C@@H]6[C@@H]5CC[C@]5(C)[C@@H](C7=CC(=O)OC7)CC[C@]65O)C4)O[C@@H]3C)O[C@@H]2C)C[C@H](O)[C@@H]1O,Potency,[5],inactive
same,Potency,[6],inactive
same,Potency,[7],0.0537 µM (active)
O=C(/C=C/c1ccc(Cl)cc1)N[C@@]12CCC(=O)[C@@H]3Oc4c(O)ccc5c4[C@@]31CCN(CC1CC1)C2C5,Potency,[4],inactive
Cc1c(C(=O)c2cccc3ccccc23)c2cccc3c2n1[C@@H](CN1CCOCC1)CO3,Potency,[4],inactive
CCCCC/C=C\C/C=C\CCCCCCCC(=O)NCCO,"activity change, negative = inhibition",[4],7.86% [at 6.83 µM] (inactive)
